Records with an inconclusive call do not appear. The source made the active and inactive calls. Unless noted, calls come from the whole dose curve; as a rule, active = well fitted curve in the direction sought with a large enough effect; inconclusive = small, poorly fitted or top-dose-only effect, or another doubt; inactive = no such curve, though single readings can be large; an effect the other way counts as inactive or inconclusive.

Assay [1] in a line: AP1 Signaling Pathway (AID 357; active = well fitted curve in either direction with a large enough effect, not every such curve was filed as active;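 note: ME-180 reporter cells stimulated with EGF at its EC50 level; % is set by controls: 0 for no effect and ±100 for the full control effect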). Put shortly: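 Modulation of EGF-driven AP-1 transcription was assessed with a beta-lactamase reporter in ME-180 cells. Compound and EC50 EGF were co-incubated 5 hours at 37 °C before 2.5-hour CCF4 loading at room temperature and dual-emission reading.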
Assay [2] concerns the target Cytochrome P450 1A2 (Homo sapiens) (UniProt P05177). The experiment in a line: p450-cyp1a2 (AID 410; calls by dose curve; note: potency is the fitted concentration of half-maximal effect). Put shortly:
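Human CYP1A2 (20nM) demethylated Luciferin-ME at its Km (100uM) in 100mM KPO4. After 10 min compound preincubation, NADPH regeneration ran the reaction 60 min at room temperature. Luciferin was read by luminescence, normalized to 57 uM furafylline.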

A short description of assay [3]: NFAT Signaling Pathway (AID 444; active = well fitted curve in either direction with a large enough effect, not every such curve was filed as active;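 note: carbachol stimulus at about its EC50 of 1 µM final; % is set by controls: 0 for no effect and ±100 for the full control effect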). The conditions noted are these: Jurkat NFAT-bla M1, carbachol, beta-lactamase ratio, 5 h; at 17.2 µM (top of the series) unless noted. In short, it runs like this: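 Jurkat cells with NFAT-driven β-lactamase reporter and co-expressed M1 receptor, stimulated with carbachol (final 1 uM, ~EC50), compound titration, 5 h at 37 °C. CCF4 loaded 1 h at RT; 460/530 nm ratio gave %activity and AC50.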

Assay [4] can be described thus: Stat Signaling Pathway (AID 446; active = well fitted curve in either direction with a large enough effect, not every such curve was filed as active;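 note: ME-180 cervical cancer cells given 40 pM IL-6 alongside compound; SIE-controlled beta-lactamase reporter measured as 460/530 nm FRET emission ratio; % is set by controls: 0 for no effect and ±100 for the full control effect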). In short, it runs like this: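 Reporter line: ME-180 cervical carcinoma, SIE-beta-lactamase. Treatment: compound with 40 pM IL-6, 5 hrs, 37 C, in low-serum OPTI-MEM with 10 mM HEPES pH 7.3. Detection: 460/530 nm fluorescence.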
For assay [5], the target named is Mitogen-activated protein kinase 10 (Mus musculus) (UniProt Q61831). The experiment in a line: JNK3 AlphaScreen Assay (AID 530; active = well fitted curve in either direction with a large enough effect, not every such curve was filed as active;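 note: kinase came from lysate of stimulated human HepG2 cells; signal reports phosphorylation of biotinylated GST-cJun 1-79 at Ser73 with 10 µM ATP; % is set by controls: 0 for no effect and ±100 for the full control effect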). In short, it runs like this: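 qHTS format: compounds tested as titrations against IL-1beta/TNF-alpha-activated HepG2 lysate JNK3 with biotin-GST-cJun substrate and 10 uM ATP at room temperature. Loss of anti-phospho-cJun AlphaScreen signal indicates inhibition.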

Assay [6] addresses 3',5'-cyclic-AMP phosphodiesterase 4B (Homo sapiens) (UniProt Q07343). The experiment in a line: qHTS Assay for Inhibitors of PDE-IV (AID 607; active = well fitted activation curve with a large enough effect in the main read-out, with a control signal flat, not every such curve was filed as active; note: % of control where 0% means no effect). In short, it runs like this: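 Cell-based read-out of cAMP via a modified cyclic nucleotide-gated channel and membrane potential dye (535/590 nm) in HEK293 cells expressing PDE4 endogenously. Compounds tested up to 22.9 uM final; 100 uM RO 20-1724 reference.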
Background: Quantitative high-throughput screening tests each substance at several concentrations.

Assay [7] is described as follows: qHTS Assay for Lipid Storage Modulators (AID 1519; calls by dose curve). The conditions noted are these: Drosophila S3 cells, BODIPY lipid droplet/cell ratio, laser cytometry, cells loaded with oleic acid; for activity change, negative = inhibition: at 25.7 µM (top of the series). In short, it runs like this: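 Cells seeded at 5,000 per well were treated with compounds over a concentration series and loaded with oleic acid (400 uM, as added). Lipid droplet fluorescence (488 nm excitation, 500-530 nm channel) was read by laser-scanning cytometry and normalized to 20 uM Triacsin C.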

Assay [8] concerns the target ATP-dependent 6-phosphofructokinase (Trypanosoma brucei brucei) (UniProt O15648). Description: qHTS Assay to Find Inhibitors of T. brucei phosphofructokinase: hit validation (AID 492961). Note: % is set by controls: 0 for no effect and ±100 for the full control effect. In short, it runs like this:
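Luminescence from ADP-Glo reports ADP generated as T. brucei PFK (1.25 nM) phosphorylates 0.5 mM fructose-6-phosphate using 0.1 mM ATP. Reactions ran 45 min at room temperature, pH 8.0.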

Assay [9] addresses Ubiquitin carboxyl-terminal hydrolase 1 (Homo sapiens) (UniProt O94782). Description: Inhibitors of USP1/UAF1: Pilot qHTS (AID 504865).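 Note: rhodamine fluorescence freed from ubiquitin-rhodamine substrate followed over time; top concentration of the series differs between compounds; % is set by controls: 0 for no effect and ±100 for the full control effect; nearly all actives have a fitted effect of over 35% in size.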 Put shortly: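 USP1/UAF1 complex (1nM) preincubated with compound 15 min at room temperature, then Ub-Rho substrate (150nM final) added. Fluorescence read kinetically at 480/540 nm, 6 reads every 60 seconds. Buffer: 50mM HEPES pH 7.8, 0.5mM EDTA, 0.1 mg/ml BSA, 1mM TCEP, 0.01% Tween-20.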

The target in assay [10] is Luciferin 4-monooxygenase (Photinus pyralis) (UniProt P08659). Description: Biochemical firefly luciferase enzyme assay for NPC (AID 624030).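 Note: purified P. pyralis luciferase at 10 nM with luciferin and ATP substrate; 0% = DMSO and -100% = full luciferase inhibition by PTC124 control; nearly all actives have a fitted effect of over 70% in size.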 Put shortly:
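Purified P. pyralis luciferase at 10 nM in 50 mM Tris Acetate (final), luminescence read within 5 minutes of enzyme addition to compounds. Activity normalised to PTC124 versus DMSO; concentration-response curves classed by r2, magnitude and activity.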

Assay [11] in a line: qHTS profiling for inhibitors of Plasmodium falciparum proliferation (AID 504749).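 Note: 0% = DMSO vehicle and full inhibition = artemisinin control; nearly all actives have a fitted effect of over 60% in size.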 The conditions noted are these: P. falciparum in erythrocytes, SYBR Green DNA, 72 h, at 12.8 µM (top of the series). Put shortly: (§1)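 Readout was DNA-dye fluorescence from lysed cultures, ex 485/em 535 nm. Parasitized red cells had grown 72 h with compound; data scaled between 0.29 uM artemisinin and DMSO wells and corrected using vehicle-only plates.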

For assay [12], the system named is 3D7. Described as above. The conditions noted are these: P. falciparum in erythrocytes, SYBR Green DNA, 72 h; series mostly up to 12.8 µM. Put shortly:
as §1

The test system of assay [13] is C2A. Described as above. The conditions noted are these: P. falciparum in erythrocytes, SYBR Green DNA, 72 h; series mostly up to 12.8 µM. Put shortly: as §1
The subject of assay [14] is CP217. The assay is described as above. The conditions noted are these: P. falciparum in erythrocytes, SYBR Green DNA, 72 h; series mostly up to 12.8 µM. In short, it runs like this:
as §1

In assay [15] the test system is CP250. The assay is described as above. The conditions noted are these: P. falciparum in erythrocytes, SYBR Green DNA, 72 h; series mostly up to 12.8 µM. In short, it runs like this:
as §1

Assay [16] concerns FAB9. The description is as above. The conditions noted are these: P. falciparum in erythrocytes, SYBR Green DNA, 72 h; series mostly up to 12.8 µM. Put shortly:
as §1

Assay [17] concerns JCK. The description is as above. The conditions noted are these: P. falciparum in erythrocytes, SYBR Green DNA, 72 h; series mostly up to 12.8 µM. Put shortly:
as §1

Assay [18] relates to PC49. The assay is described as above. The conditions noted are these: P. falciparum in erythrocytes, SYBR Green DNA, 72 h; series mostly up to 12.8 µM. In short, it runs like this: as §1
The mark [19] stands for this setting: measured here: cell count channel max response.
Setting [20] is: measured here: lipid channel max response.

3',5'-cyclic-AMP phosphodiesterase 4B (Homo sapiens), sequence (Q07343 whole entry, looked up): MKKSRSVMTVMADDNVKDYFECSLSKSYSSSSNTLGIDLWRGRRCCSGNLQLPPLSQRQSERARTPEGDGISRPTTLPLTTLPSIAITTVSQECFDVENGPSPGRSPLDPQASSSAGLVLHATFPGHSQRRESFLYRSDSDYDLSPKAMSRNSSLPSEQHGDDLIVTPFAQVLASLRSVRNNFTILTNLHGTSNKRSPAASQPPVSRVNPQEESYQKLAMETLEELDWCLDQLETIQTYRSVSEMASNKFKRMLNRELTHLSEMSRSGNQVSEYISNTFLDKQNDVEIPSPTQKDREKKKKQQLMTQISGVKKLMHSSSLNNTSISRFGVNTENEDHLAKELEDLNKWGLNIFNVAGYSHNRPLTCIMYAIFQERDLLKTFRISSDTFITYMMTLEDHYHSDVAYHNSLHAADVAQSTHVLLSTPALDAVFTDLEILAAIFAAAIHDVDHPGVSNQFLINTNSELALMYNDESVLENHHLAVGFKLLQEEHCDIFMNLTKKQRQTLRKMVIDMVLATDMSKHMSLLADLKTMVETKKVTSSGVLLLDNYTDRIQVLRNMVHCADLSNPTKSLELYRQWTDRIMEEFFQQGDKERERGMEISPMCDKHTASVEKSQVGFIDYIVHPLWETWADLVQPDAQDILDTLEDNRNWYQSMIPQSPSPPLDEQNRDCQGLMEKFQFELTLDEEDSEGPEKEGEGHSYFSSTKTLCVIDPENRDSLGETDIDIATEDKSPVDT
Ubiquitin carboxyl-terminal hydrolase 1 (Homo sapiens), sequence (O94782 whole entry, looked up): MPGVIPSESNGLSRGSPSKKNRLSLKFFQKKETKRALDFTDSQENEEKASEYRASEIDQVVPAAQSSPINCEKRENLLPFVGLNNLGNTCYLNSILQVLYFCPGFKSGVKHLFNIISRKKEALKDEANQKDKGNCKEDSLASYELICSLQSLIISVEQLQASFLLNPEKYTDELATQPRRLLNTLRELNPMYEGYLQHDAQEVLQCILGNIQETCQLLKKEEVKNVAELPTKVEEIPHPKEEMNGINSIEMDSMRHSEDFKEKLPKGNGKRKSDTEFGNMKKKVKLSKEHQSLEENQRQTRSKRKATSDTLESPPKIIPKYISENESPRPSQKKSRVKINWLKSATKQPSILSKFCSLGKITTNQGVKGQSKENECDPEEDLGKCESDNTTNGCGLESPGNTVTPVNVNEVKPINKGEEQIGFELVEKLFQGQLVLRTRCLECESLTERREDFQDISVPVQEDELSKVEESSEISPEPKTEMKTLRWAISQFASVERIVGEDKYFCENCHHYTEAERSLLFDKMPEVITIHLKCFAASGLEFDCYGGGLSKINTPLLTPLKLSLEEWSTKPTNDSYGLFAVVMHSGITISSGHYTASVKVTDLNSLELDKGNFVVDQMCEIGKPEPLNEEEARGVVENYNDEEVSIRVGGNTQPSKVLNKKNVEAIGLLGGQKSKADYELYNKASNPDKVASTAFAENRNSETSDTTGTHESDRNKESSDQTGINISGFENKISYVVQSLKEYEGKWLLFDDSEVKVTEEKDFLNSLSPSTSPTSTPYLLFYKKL
Luciferin 4-monooxygenase (Photinus pyralis), sequence (P08659 whole entry, looked up): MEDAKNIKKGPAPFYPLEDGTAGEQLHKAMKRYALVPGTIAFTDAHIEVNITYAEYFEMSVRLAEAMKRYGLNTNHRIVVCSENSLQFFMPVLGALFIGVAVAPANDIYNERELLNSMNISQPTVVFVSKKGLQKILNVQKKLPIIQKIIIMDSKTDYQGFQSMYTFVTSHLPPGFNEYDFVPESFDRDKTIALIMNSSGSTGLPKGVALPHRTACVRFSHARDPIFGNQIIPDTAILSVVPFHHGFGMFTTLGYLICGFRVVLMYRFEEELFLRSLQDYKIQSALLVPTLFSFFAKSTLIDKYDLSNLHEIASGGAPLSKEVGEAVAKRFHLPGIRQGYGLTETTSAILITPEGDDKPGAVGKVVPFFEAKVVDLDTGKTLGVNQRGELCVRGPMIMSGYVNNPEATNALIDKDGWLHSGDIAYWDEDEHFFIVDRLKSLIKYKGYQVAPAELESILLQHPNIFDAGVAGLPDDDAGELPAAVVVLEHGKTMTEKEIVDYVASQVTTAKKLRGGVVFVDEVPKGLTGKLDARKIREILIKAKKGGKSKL
Cytochrome P450 1A2 (Homo sapiens), sequence (P05177 whole entry, looked up): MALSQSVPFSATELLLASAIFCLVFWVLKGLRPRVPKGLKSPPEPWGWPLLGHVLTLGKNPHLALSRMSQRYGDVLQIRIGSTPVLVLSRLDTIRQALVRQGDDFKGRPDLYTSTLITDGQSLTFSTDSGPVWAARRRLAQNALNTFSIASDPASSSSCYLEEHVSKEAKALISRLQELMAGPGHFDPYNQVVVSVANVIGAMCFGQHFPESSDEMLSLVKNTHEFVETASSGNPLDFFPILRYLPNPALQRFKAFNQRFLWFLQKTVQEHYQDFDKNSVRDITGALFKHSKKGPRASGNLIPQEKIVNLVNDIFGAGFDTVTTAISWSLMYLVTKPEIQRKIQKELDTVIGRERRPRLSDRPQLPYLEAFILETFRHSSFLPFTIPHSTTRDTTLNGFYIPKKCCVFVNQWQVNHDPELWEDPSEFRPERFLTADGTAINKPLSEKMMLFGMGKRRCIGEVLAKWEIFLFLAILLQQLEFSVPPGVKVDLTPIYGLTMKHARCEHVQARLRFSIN
ATP-dependent 6-phosphofructokinase (Trypanosoma brucei brucei), sequence (O15648 whole entry, looked up): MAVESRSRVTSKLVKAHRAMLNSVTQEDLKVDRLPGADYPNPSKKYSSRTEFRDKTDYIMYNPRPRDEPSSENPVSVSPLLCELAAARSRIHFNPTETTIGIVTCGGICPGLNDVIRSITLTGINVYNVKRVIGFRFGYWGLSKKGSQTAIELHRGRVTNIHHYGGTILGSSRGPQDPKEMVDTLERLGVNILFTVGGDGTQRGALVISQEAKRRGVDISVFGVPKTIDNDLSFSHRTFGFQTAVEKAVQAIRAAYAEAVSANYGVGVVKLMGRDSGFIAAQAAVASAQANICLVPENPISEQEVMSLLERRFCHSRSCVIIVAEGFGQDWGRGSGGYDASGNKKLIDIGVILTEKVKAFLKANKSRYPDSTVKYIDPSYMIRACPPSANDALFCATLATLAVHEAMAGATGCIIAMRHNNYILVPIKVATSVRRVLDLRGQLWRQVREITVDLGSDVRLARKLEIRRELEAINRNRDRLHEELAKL

Turning to `C[C@H]1CC[C@]2(OC1)O[C@@H]1C[C@@H]3[C@@H]4CC[C@H]5C[C@@H](O)CC[C@]5(C)[C@@H]4CC(=O)[C@@]3(C)[C@H]1[C@@H]2C`, the compound was classed as inactive in [1], in assay [4], in assay [6] and in [8]. The Potency entry in assay [2], in [5], in assay [9], in [10], in assay [12] and in [13] was “inactive” each time. In addition, the Potency result in assay [14], in assay [15], in assay [16], in assay [17] and in assay [18] was “inactive” each time. Also, the activity change, negative = inhibition is 0.559% (inactive) in [3] and -1.95% (inactive) in assay [7]. In addition, the max response was -5.08% in assay [7] (setting [19]) and -7.26% in assay [7] (setting [20]). In addition, the activity, negative = inhibition was 11.1% (inactive) in assay [11] (parasite line A) and 13.9% (inactive) in assay [11] (parasite line B).
On to `O=C(O)[C@@H](O)[C@@H](O)[C@@H](O)[C@@H](O)C(=O)O` (tested in a mixture with another compound), for which the result in [1], in [4] and in [6] was inactive. Besides, the Potency entry in assay [2], in [5] and in assay [10] was “inactive” in each case. In addition, the activity change, negative = inhibition is -16.6% (inactive) in assay [3] and -0.616% (inactive) in assay [7]. Moreover, the max response in assay [7] (setting [19]) is -10.9%; in assay [7] (setting [20]), -7.78%.
In the case of `COCC(=O)Nc1c(I)c(C(=O)NC[C@@H](O)CO)c(I)c(C(=O)N(C)C[C@@H](O)CO)c1I`, the compound was called inactive in assay [1], in [4], in assay [6] and in assay [8]. For the same compound, the Potency result in [2], in assay [5], in assay [10], in assay [12], in assay [13] and in assay [14] was “inactive” each time. The Potency entry in assay [15], in assay [16], in assay [17] and in [18] was “inactive” each time. The activity change, negative = inhibition in [3] is 3.09% (inactive); in assay [7] it was -0.947% (inactive). Further, the max response was -5.27% in assay [7] (setting [19]) and -9.01% in [7] (setting [20]). The activity, negative = inhibition in [11] (parasite line A) was -0.503% (inactive); in assay [11] (parasite line B), -0.0954% (inactive).
Regarding `CCOC(=O)C1=C(C)NC(C)=C(C(=O)OC)[C@@H]1c1cccc([N+](=O)[O-])c1`, the call in assay [1], in [4] and in assay [6] was inactive. In assay [2], the Potency was 15.8 µM (active). Also, the activity change, negative = inhibition in [3] was -23.9% (inactive); in assay [7], 0.673% (inactive). Further, the Potency entry in [5] and in [9] was “inactive” in each case. Also, the max response in assay [7] (setting [19]) is -15%; in [7] (setting [20]), -22.2%.
With `CC[C@@H]1OC(=O)[C@H](C)[C@H](O[C@@H]2C[C@](C)(OC)[C@H](O)[C@H](C)O2)[C@H](C)[C@H](O[C@@H]2O[C@@H](C)C[C@@H](N(C)C)[C@@H]2O)[C@](C)(O)C[C@H](C)[C@@H]2N[C@H](COCCOC)O[C@H]([C@@H]2C)[C@]1(C)O`, the compound was called inactive in [1], in assay [4] and in [6]. Besides, the Potency result in [2], in [5] and in assay [9] was “inactive” each time. Also, the activity change, negative = inhibition was -16.7% (inactive) in assay [3] and -3.92% (inactive) in assay [7]. Moreover, the max response is -8.33% in [7] (setting [19]) and -9.89% in assay [7] (setting [20]).
In the case of `CO[C@]1(NC(=O)Cc2cccs2)C(=O)N2C(C(=O)O)=C(COC(N)=O)CS[C@H]21`, the compound was classed as inactive in assay [1], in assay [4] and in assay [6]. For the same compound, the Potency entry in [2], in [5] and in [9] was “inactive” each time. The activity change, negative = inhibition in [3] was 3.7% (inactive); in assay [7], 2.57% (inactive). The max response in [7] (setting [19]) is -2.6%; in assay [7] (setting [20]), 0.943%.
Turning to `CCCC[C@H](CC)CN1CN(C[C@@H](CC)CCCC)CC(C)(N)C1`, the compound was called inactive in [1], in [4], in assay [6] and in assay [8]. The Potency entry in assay [2], in assay [5], in assay [10], in assay [12], in assay [13] and in [14] was “inactive” throughout. In addition, the Potency result in assay [15], in assay [16], in assay [17] and in assay [18] was “inactive” throughout. Moreover, the activity change, negative = inhibition in [3] was -26.2% (inactive); in assay [7], -1.27% (inactive). Besides, the max response was 0.881% in assay [7] (setting [19]) and -2.09% in assay [7] (setting [20]). Besides, the activity, negative = inhibition is -5.01% (inactive) in assay [11] (parasite line A) and 14.7% (inactive) in assay [11] (parasite line B).

The values are drawn from PubChem BioAssay (NCATS).
